From PubChem BioAssay AID1159580 (chemical genetic matrix, 2015)
Several values for one entry are separate records, joined by “and”; a condition that tells them apart may be missing. Equal values may be shown once. In all, about 5,500 compounds went through this assay and about 2,000 (36%) were called active. Roughly 18% stayed inconclusive and do not appear here. No stated cut-off is given here; in the data, active means normalized growth mostly below about 0.91 (no sharp cut-off); inconclusive means no clear call, values can overlap the other calls; inactive means mostly above about 0.92. Some of the results follow.

Experiment: chemical genetic growth profiling, strain panel (AID 1159580);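 further: tested at 20 µM; growth read once vehicle control cultures reached saturation at 30 °C; 1 = growth at the plate median or of vehicle wells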
Settings: S. cerevisiae deletion strains, growth OD

Measured: normalized growth

C[C@@H]1C(=O)OC2[C@H](O)C34[C@@H]5OC(=O)[C@@]3(O[C@@H]3OC(=O)[C@H](O)[C@@]34[C@H](C(C)(C)C)[C@H]5O)[C@]21O (stereo partly drawn)
inactive: locus YAL013W, strain DEP1, stronger effect = lower value 0.998 | locus YAL021C, strain ccr4, stronger effect = lower value 0.952 | locus YAL026C, strain drs2, stronger effect = lower value 0.978 | locus YAL030W, strain snc1, stronger effect = lower value 0.973 | locus YBL061C, strain skt5, stronger effect = lower value 0.975 | locus YBR009C, strain hhf1, stronger effect = lower value 0.959 | locus YBR021W, strain FUR4, stronger effect = lower value 0.983 | locus YBR023C, strain chs3, stronger effect = lower value 0.986 | locus YBR171W, strain sec66, stronger effect = lower value 0.974 | locus YBR229C, strain ROT2, stronger effect = lower value 1 | locus YBR231C, strain swc5, stronger effect = lower value 0.976 | locus YBR279W, strain paf1, stronger effect = lower value 0.98 | locus YCL011C, strain gbp2, stronger effect = lower value 0.972 | locus YCL016C, strain dcc1, stronger effect = lower value 0.975 | locus YCL029C, strain bik1, stronger effect = lower value 1.02 | locus YCL061C, strain MRC1, stronger effect = lower value 0.96 | locus YCL069W, strain vba3, stronger effect = lower value 0.976 | locus YCR088W, strain abp1, stronger effect = lower value 0.983 | locus YDL005C, strain med2, stronger effect = lower value 0.964 | locus YDL035C, strain GPR1, stronger effect = lower value 1 | locus YDL040C, strain nat1, stronger effect = lower value 0.975 | locus YDL074C, strain BRE1, stronger effect = lower value 0.999 | locus YDL101C, strain DUN1, stronger effect = lower value 1.01 | locus YDL134C, strain PPH21, stronger effect = lower value 0.999 | locus YDL185W, strain tfp1, stronger effect = lower value 1.02 | locus YDL192W, strain arf1, stronger effect = lower value 1.01 | locus YDR001C, strain nth1, stronger effect = lower value 0.973 | locus YDR069C, strain doa4, stronger effect = lower value 0.983 | locus YDR101C, strain arx1, stronger effect = lower value 1.01 | locus YDR137W, strain rgp1, stronger effect = lower value 0.935 | locus YDR159W, strain sac3, stronger effect = lower value 0.946 | locus YDR162C, strain NBP2, stronger effect = lower value 0.987 | locus YDR195W, strain ref2 0.942 | locus YDR297W, strain sur2, stronger effect = lower value 0.97 | locus YDR318W, strain mcm21, stronger effect = lower value 1.01 | locus YDR334W, strain swr1, stronger effect = lower value 0.976 | locus YDR335W, strain msn5, stronger effect = lower value 0.965 | locus YDR388W, stronger effect = lower value 1.01 | locus YDR392W, strain spt3, stronger effect = lower value 0.949 | locus YDR502C, strain sam2, stronger effect = lower value 1.03 | locus YEL003W, strain gim4, stronger effect = lower value 0.961 | locus YEL037C, strain rad23, stronger effect = lower value 0.976 | locus YEL061C, strain CIN8 (second series), stronger effect = lower value 0.965 | locus YEL061C, strain CIN8, stronger effect = lower value 0.992 | locus YER015W, strain faa2, stronger effect = lower value 0.989 | locus YER016W, strain bim1, stronger effect = lower value 0.975 | locus YER110C, stronger effect = lower value 1.01 | locus YER111C, strain swi4, stronger effect = lower value 0.964 | locus YER155C, strain BEM2 (second series), stronger effect = lower value 1.02 | locus YER155C, strain BEM2, stronger effect = lower value 1 | locus YER167W, strain BCK2, stronger effect = lower value 0.996 | locus YFR010W, strain ubp6, stronger effect = lower value 0.985 | locus YGL078C, strain dbp3, stronger effect = lower value 1.01 | locus YGL086W, strain mad1, stronger effect = lower value 1.03 | locus YGL167C, strain pmr1, stronger effect = lower value 0.972 | locus YGL173C, strain kem1, stronger effect = lower value 0.953 | locus YGL227W, strain vid30, stronger effect = lower value 0.955 | locus YGL240W, strain doc1, stronger effect = lower value 0.981 | locus YGL248W, strain PDE1, stronger effect = lower value 1.01 | locus YGL253W, strain hxk2, stronger effect = lower value 0.974 | locus YGR078C, strain PAC10, stronger effect = lower value 1 | locus YGR135W, strain pre9, stronger effect = lower value 1.02 | locus YGR252W, strain gcn5, stronger effect = lower value 1.01 | locus YHR013C, strain ard1, stronger effect = lower value 0.957 | locus YHR027C, strain rpn1, stronger effect = lower value 0.987 | locus YHR030C, strain SLT2, stronger effect = lower value 1 and 1.05 | locus YHR079C, strain IRE1 (second series), stronger effect = lower value 1.02 | locus YHR079C, strain IRE1, stronger effect = lower value 1.03 | locus YHR094C, strain hxt1, stronger effect = lower value 1.01 | locus YHR129C, strain ARP1, stronger effect = lower value 1 | locus YHR142W, strain chs7, stronger effect = lower value 0.956 | locus YHR200W, strain rpn10, stronger effect = lower value 1.01 | locus YIL066C, strain RNR3, stronger effect = lower value 1 | locus YIL073C, strain SPO22, stronger effect = lower value 1.06 | locus YIL125W, strain kgd1, stronger effect = lower value 1.01 | locus YIR030C, strain dcg1, stronger effect = lower value 1.02 | locus YJL092W, strain hpr5, stronger effect = lower value 0.975 | locus YJL095W, strain BCK1 (second series), stronger effect = lower value 0.955 | locus YJL095W, strain BCK1, stronger effect = lower value 0.992 and 1.03 | locus YJL115W, strain asf1, stronger effect = lower value 0.956 | locus YJL129C, strain trk1, stronger effect = lower value 0.974 | locus YJL134W, strain LCB3, stronger effect = lower value 1 | locus YJL154C, strain vps35, stronger effect = lower value 0.977 | locus YJL164C, strain tpk1, stronger effect = lower value 0.969 | locus YJL166W, strain qcr8, stronger effect = lower value 0.992 | locus YJL168C, strain set2, stronger effect = lower value 1.01 | locus YJL187C, strain SWE1 (second series), stronger effect = lower value 1.01 | locus YJR043C, strain POL32, stronger effect = lower value 0.994
